Experimental data reported in PubChem BioAssay AID907 (National Center for Advancing Translational Sciences (NCATS), 2007).
Some of the results follow. Inconclusive results are not listed. The source made the active and inactive calls. Calls follow the shape of the dose curve; as a rule, active = well fitted activation curve with a large enough effect; inconclusive = small, poorly fitted or top-dose-only effect, or effect the other way; inactive = flat fitted curve, though single readings scatter.

Assay: Confirmation Concentration-Response Assay for Cell signaling CRE-BLA (Fsk stim) - HEK293 CREB Luciferase
Conditions: HEK293 CRE-luc2P, NKH477 EC10 potentiation, luminescence, 4 h
Excerpt: NIH Molecular Libraries Screening Centers Network [MLSCN] NIH Chemical Genomics Center [NCGC] MLSCN Grant: 1X01MH079867-01 Assay Provider: Marshall W. Nirenberg, U.S. National Heart, Lung and Blood Institute CRE Luciferase Assay Overview Memories persist for different lengths of time, from seconds or minutes to a lifetime. There are two kinds of memory: short-term memory (STM) and long-term memory (LTM). STM lasts for minutes to hours, which maybe mediated by modifications of molecules involved in synaptic functions. LTM lasts for days or longer, and may be due to the formation of new synapses or restructuring of existing synapses. LTM, but not STM, requires gene transcription and synthesis of proteins. CREB (cyclic-AMP Responsive Element Binding Protein) is one of the candidates plays an important role for enhancement of some types of LTM. CREB, a family of transcription factors, regulates the transcription of genes containing cAMP Responsive Elements (CRE). CRE is a nucleotide sequence often found in the promoter regions of genes that are binding sites for CREB. Using a luciferase reporter-gene under control of cAMP responsive element, a cell-based assay [CRE-luc2P HEK293 developed by Promega] was used to measure forskolin-induced signaling. The selected compounds were measured for their ability to modulate positively the action of EC10 NKH 477, a water soluble forskolin, on reporter gene activity. Compounds were screened in a titration series in 1536-well format. Positive modulators were identified based on the AC50 values derived from the screening data.
NCGC Assay Protocol Summary 2500 cells/5uL in DEME with 1% FBS was dispensed into 1536-well plates and cells were cultured at 37 degrees Celsius overnight. Next day 23 nL of compounds or DMSO were delivered to each well using a pin tool, and 1uL of EC10 level of NKH 477, or EC100 level of IBMX, a PDE inhibitor, in the present of NKH 477, or assay medium was added. And then the plates were incubated at 37 degrees Celsius for 4 hours. 6 uL of Bright-Glo luciferase (Promega, WI) was added to each well. After incubated at room temperature for 10min the plates were measured for luminescence intensity on a ViewLux (Perkin Elmer) detector. Keywords: NIH Roadmap, MLSCN, MLSMR, qHTS, NCGC, CRE, luciferase, reporter-gene assay.

Potency, active:
CC1CCc2sc3nc(N4CCN(CCO)CC4)n4ncnc4c3c2C1 (stereo not given) 12.6 µM
CCc1nc(Nc2ccc3nccnc3c2)c2oc3ccccc3c2n1 1.26 µM
Cc1nn(-c2ccccc2)c2sc(C(=O)N(Cc3ccco3)C(C)C(=O)NC(C)(C)C)cc12 (stereo not given) 4.47 µM
Cc1nc(SCC(=O)Nc2cc(C)on2)c2c3c(sc2n1)CCCC3 4.47 µM
COc1ccc(CCNC(=O)CSc2nc(C)nc3c2oc2ccccc23)cc1OC 10 µM
